# Compound activity from PubChem.
# Most compounds without a hit are left out; they make up all but 8% or so of the library.
# KB-3-1 tox = kills parental KB-3-1 adenocarcinoma cells; KB-3-1 viability, CellTiter-Glo ATP luminescence, 72 h; Potency, µM (top dose mostly 46.1 µM), hits mostly cytotoxic; 400,000 tested, 1.4% active; also: % is scaled to controls: 0 for no effect and ±100 for the full control effect; nearly all actives have a fitted effect of over 60% in size
#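 Multi-concentration cytotoxicity screen in KB-3-1 cells grown in DMEM lacking phenol red with 10% FBS. After 72 h at 37 °C with compound, ATP-dependent luminescence was recorded.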
# SW480 rereplic = induces DNA re-replication in SW480 colon adenocarcinoma cells | SW480 DNA re-replication, Hoechst DNA content imaging, 48 h | Potency, µM (top dose mostly 46.1 µM), without a hit: at the highest dose re-replication activation, usual class: activators | 340,000 tested, 1.8% active | AID 624297; also: % of control where 0% means no effect; nearly all actives have a fitted effect of over 55% in size
#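 Image-based DNA-content assay: after two days of treatment, nuclei were labelled with the DNA dye Hoechst and imaged, and hits were compounds raising the count of nuclei showing high fluorescence intensity.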
# HT1080-NT tox = kills 2HG-producing HT-1080-NT fibrosarcoma cells. 360,000 tested, 1.6% active. AID 686970. Potency, µM (doses to about 46.1 µM), without a hit: at the top dose activity, negative = less viability, most hits filed as cytotoxic. HT-1080-NT fibrosarcoma viability, CellTiter-Glo ATP luminescence, 48 h;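 also: NT is the 2HG producing partner of a matched IDH1 knockdown line; 0% = DMSO-treated cells and -100% = media-only wells without cells; nearly all actives have a fitted effect of over 55% in size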
#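 HT-1080-NT fibrosarcoma cells (2HG-overproducing), 750 cells/well in RPMI with 5% FBS, dosed after 2 h and incubated 48 h at 37C. CellTiter-Glo luminescence normalized to DMSO and no-cell wells; concentration-response curves fitted and classed.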
# MCF10A rerep = DNA re-replication induction in MCF 10a cells; Potency, µM (top dose mostly 46.1 µM), inactives show at the top dose activity, positive = re-replication, most hits filed as activators; MCF 10A DNA re-replication, Hoechst nuclear intensity, 48 h; 350,000 tested, 2.9% active; AID 624296; also: % of control where 0% means no effect; nearly all actives have a fitted effect of over 50% in size
# KB-V1 MDR tox = KB-V1 MDR subline cytotoxicity; AID 1347076; KB-V1 MDR cells viability, CellTiter-Glo, 72 h; 400,000 tested, 3.4% active; Potency, µM (titrated, usually from 46.1 µM), most hits filed as cytotoxic; also: % is scaled to controls: 0 for no effect and ±100 for the full control effect; nearly all actives have a fitted effect of over 60% in size
#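 Following 72 h at 37 degrees C with compound, KB-V1 cell viability was read by CellTiter-Glo luminescence, medium being phenol-red-free DMEM plus 10% FBS; concentration-response parameters came from normalized, curve-fitted qHTS data.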
# HT1080 IDH1KD tx = kills HT-1080 cells with IDH1 knockdown. 360,000 tested, 2% active. Potency, µM (series often up to 46.1 µM), inactives show top-dose activity, negative = toxicity, hits mostly cytotoxic. HT-1080 IDH1 knockdown viability, ATP luminescence, 48 h. AID 686971;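 also: 0% = DMSO wells and -100% = cell-free medium wells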
#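 HT-1080-IDH1KD cells (IDH1 knocked down), 750/well in RPMI with 5% FBS, treated with compound 48 h at 37 degrees C. Viability by CellTiter-Glo luminescence, normalised to DMSO and no-cell wells; concentration-response curves classed.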
# * = called active by the depositor; i = inactive; ? = inconclusive; · = no result given; [ ] = remark or other dose. Calls follow the shape of the dose curve; as a rule, active = well fitted curve in the direction sought with a large enough effect; inconclusive = small, poorly fitted or top-dose-only effect, or another doubt; inactive = no such curve, though single readings can be large; an effect the other way counts as inactive or inconclusive. Potency is read from the fitted curve at half-maximal effect.
SMILES,KB-3-1 tox,SW480 rereplic,HT1080-NT tox,MCF10A rerep,KB-V1 MDR tox,HT1080 IDH1KD tx
CCCc1ccc(C(=O)NNC(=O)c2ccc(Cl)cc2)cc1,i,-12%,-3%,-7%,i,7%
CCOC(=O)c1c(NC(=O)Cc2cccs2)sc(C(=O)NC2CCCC2)c1C,i,-9%,?,25%,i,-22%
CCCN(CCC)c1nc(N)c(C#N)c(CC#N)c1C#N,i,14%,-11%,6.5µM*,i,-13%
COc1ccc(Br)cc1/C=N/NC(=O)c1ccc(COc2ccc3c(c2)CCC3)o1,i,18%,-21%,12µM*,i,?
COc1cc(Cl)c(C)cc1NC(=O)COC(=O)C(NS(=O)(=O)c1ccc(Cl)cc1)C(C)O (configuration not stated),i,-3%,4%,10%,i,1%
COc1ccc(OC)c2[nH]c(=O)c(CCNC(=O)C3CCCCC3)cc12,i,-4%,23%,-12%,9.2µM*,5%
Cc1ccc(-n2nc3c(N4CCC(C(=O)NCc5ccccc5C)CC4)nnc(C)c3c2C)cc1,?,118%,7.3µM*,?,?,8.2µM*
CC(C)[C@H](N)c1nnc2n1N=C(c1ccc(Cl)cc1)CS2,i,-22%,3%,-9%,i,0%
COc1cc(-c2ccc3c(=O)c4ccccc4sc3c2)cc(OC)c1OC,i,0.65µM*,-5%,3.7µM*,i,0%
COc1ccc(/C=N\NC(=O)c2ccccc2F)cc1COc1ccc(F)cc1,i,3%,-17%,6%,i,-14%
S=c1nc(C2CCCCC2)[nH][nH]1,i,3%,11µM*,10%,i,6.3µM*
CCC(=O)N1CCc2cc(S(=O)(=O)CCC(=O)N3CCN(c4cccc(C)c4C)CC3)ccc21,i,·,·,·,?,·
CC1=NNC(=O)/C1=C\c1cn(-c2ccccc2)nc1-c1cccs1,i,4.1µM*,8.2µM*,2.6µM*,i,8.2µM*
CCOC(=O)[C@H]1[C@H]2COc3ccc(Br)cc3[C@@H]2N2C(=O)c3cc(OC)c(OC)cc3NC(=O)[C@@]12C,i,11%,-28%,-17%,i,-15%
COc1ccc(NC(=O)CC2C(=O)N(CCc3ccccc3)C(=S)N2Cc2cccnc2)cc1 (configuration not stated),i,?,-28%,?,15µM*,?
COc1ccc(C2Nc3ccccc3C(=O)N2Cc2ccco2)cc1COc1c(C)cccc1C (configuration not stated),16µM*,·,·,·,i,·
CCOC(=O)Cn1cnc(C)c1,i,-1%,4%,-1%,i,18%
C[C@H](O)[C@@H]1C(=O)N2CCc3ccc(-c4ccccc4)cc3[C@@H]2C[C@@H]1N(C)C(=O)NC1CCCCC1,i,-27%[9.22 µM],0%,?,i,-12%
Cc1cc(N2CCN(C(=O)Nc3ccc(F)cc3F)CC2)c2ccccc2n1,i,-5%,-1%,9%,i,-3%
C(=N\N1CCN(C2c3ccccc3-c3ccccc32)CC1)/c1ccccn1,?,-1%,-1%,?,18µM*,-1%
COc1ccccc1-n1nnnc1SCC(=O)Nc1ccccc1,i,-1%,-14%,-2%,?,-19%
Cc1cc(OCCCCCN2CCCC2)ccc1Cl,i,?,-24%,?,i,-22%
Cn1cc(C(C[N+](=O)[O-])c2ccccc2)c2ccccc21 (configuration not stated),?,10µM*,?,13µM*,?,?
Cc1ccc(C(=O)CSc2nnc(-c3ccc4[nH]c(C)c(C)c4c3)o2)cc1C,i,1%,11%,-1%,i,3%[9.24 µM]
